These results are taken from PubChem BioAssay AID504652 (National Center for Advancing Translational Sciences (NCATS), 2011).

Values joined by “and” are separate entries in the source; they are usually repeats but may differ in a detail not shown here. Identical values can stand only once. Screen size: about 360,000 compounds; about 11,000 (3.1%) were called active. The sample as a whole holds a higher share of actives than the screen did. A number with no mark means an inactive call. Cut-off read from the data, not from the text of the source: active = activity change below about -30%; inactive = the rest.
% is set by controls: 0 for no effect and ±100 for the full control effect.

In the assay the target is D(1A) dopamine receptor (Homo sapiens) (UniProt P21728). In words: Antagonist of Human D 1 Dopamine Receptor: qHTS. As to conditions: HEK293 TREx D1 cells, calcium flux, dopamine EC80; at 10 µM; active compounds read low. A digest of the protocol: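 Cells carrying a force-coupled, tetracycline-inducible human D1 receptor report calcium flux. Each well gets a 10 s baseline, compound with 180 s monitoring, then an EC80 dopamine stimulus with a second 180 s kinetic read.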
D(1A) dopamine receptor (Homo sapiens), sequence (P21728 whole entry, looked up): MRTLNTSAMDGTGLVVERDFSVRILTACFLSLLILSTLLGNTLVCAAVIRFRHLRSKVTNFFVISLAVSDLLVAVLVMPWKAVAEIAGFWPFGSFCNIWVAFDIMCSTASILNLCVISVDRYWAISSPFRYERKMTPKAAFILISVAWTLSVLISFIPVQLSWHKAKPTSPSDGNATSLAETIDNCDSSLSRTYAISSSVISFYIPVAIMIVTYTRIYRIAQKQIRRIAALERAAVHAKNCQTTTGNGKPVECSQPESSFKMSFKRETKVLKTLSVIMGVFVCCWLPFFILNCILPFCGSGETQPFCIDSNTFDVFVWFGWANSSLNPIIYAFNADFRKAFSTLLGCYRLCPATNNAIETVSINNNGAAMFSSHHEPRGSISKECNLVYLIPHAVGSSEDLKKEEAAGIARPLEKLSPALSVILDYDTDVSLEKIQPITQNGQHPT
In general terms: In qHTS, concentration-response curves come from the screen itself.
On to `COc1cc2nc(NCC(C)c3ccccc3)n3nc(-c4ccccc4)nc3c2cc1OC` (configuration not stated), for which the activity change, negative = inhibition was -4.86%.
To `Cc1nn(C)c(Oc2ccccc2)c1CCNS(=O)(=O)c1ccc(F)cc1` belongs -5.72%; to `O=C(CSc1ncc(S(=O)(=O)c2ccc(Br)cc2)c(=O)[nH]1)Nc1ccc2c(c1)OCCO2`, 8%.
To `CCCOC(=O)c1c(NC(=O)c2cc3nc(-c4ccc(OC)cc4)cc(C(F)(F)F)n3n2)sc2c1CCCC2` belongs 1.36%; to `Cc1n[nH]c(C)c1S(=O)(=O)N1CCCC(C(=O)NCC2COc3ccccc3O2)C1` (configuration not stated), 4.33%.
To `Cc1ccc2nc(CN3CCN(S(=O)(=O)c4ccc(C)c(C)c4)CC3)oc2c1` belongs -3.02%; to `Cc1ccc(Cl)cc1NC(=O)NC1COc2ccccc2C1` (configuration not stated), -23%.
Turning to `CCCc1ccc(OCc2ccc(C(=O)N/N=C/c3cccc([N+](=O)[O-])c3)o2)c(OC)c1`, the activity change, negative = inhibition was -9.05%.
Consider `Cc1ccc(C(=O)Nc2ccccc2F)cc1S(=O)(=O)N1CCOCC1`, for which the activity change, negative = inhibition was -16.7%.
As for `Cc1cccc(NC(=O)c2ccc3nc(C(C)C)oc3c2)c1C`, the activity change, negative = inhibition was 9.09%.
To `CSc1ncccc1C(=O)Nc1ccc(C)cn1` belongs 25.9%.
Consider `Cc1ccccc1CNC(=O)Cn1c(C)c2cnn(-c3ccccc3)c(=O)c2c1C`, for which the activity change, negative = inhibition was -7.63%.
For the compound `O=C(Nc1nnc(C2CC2)s1)c1ccccn1`, the activity change, negative = inhibition is -8.58%.
To `CCc1cccc(NC(=O)CCNS(=O)(=O)c2cccc3nonc23)c1` belongs 8.81% and 29.5%.
`COc1cc(NC(=O)C2=CC(c3ccco3)=NS(=O)(=O)N2C)cc(OC)c1OC`: the activity change, negative = inhibition was -11.3% and -11.4%.
With `Cc1cc(N2CCN(c3cccc(C(F)(F)F)c3)CC2)n2nc(-c3ccccc3)nc2n1`, the activity change, negative = inhibition is 23.9%.
For the compound `CCOc1ccc(NC(=O)C(CC(C)C)N2Cc3ccccc3C2=O)cc1` (configuration not stated), the activity change, negative = inhibition was 6.62%.
For `O=C(NCc1cccnc1)C(=O)NCC(c1cccnc1)N1CCN(c2ccccc2)CC1` (configuration not stated), the activity change, negative = inhibition is 2.98%.
Turning to `Cc1cccc(NC(=O)c2nnn(CC(=O)Nc3ccc(C(C)C)cc3)c2N)c1C`, the activity change, negative = inhibition is 5.98%.
To `O=C(O)C(c1ccccc1)C1(O)CCCCC1` (configuration not stated) belongs -1.48%; to `Cc1ccc(O)c(NC(=O)CCS(=O)(=O)c2nc(-c3ccc4c(c3)OCO4)cc(C(F)(F)F)n2)c1`, -20.8%; to `CCOc1ccc(NC(=O)C(C)N2C(=O)c3ccccc3C2=O)cc1` (configuration not stated), -42.7% (active).
Regarding `CCc1ccc(S(=O)(=O)n2ccnc2)cc1`, the activity change, negative = inhibition is -16.9%.
For `COc1cccc(Cn2c(SCc3ccc(C(=O)N4CCC(C)CC4)cc3)nc3ccncc32)c1` the value was -10.8%.
For `CCOc1ccccc1C1CC(c2ccccc2)Nc2nc(N)nn21` (configuration not stated) the value was -30.1% (active).
In the case of `Cc1ccc(NS(=O)(=O)c2cn(C)c(=O)n(C)c2=O)c(C)c1`, the activity change, negative = inhibition was -34.8% (active).
To `CC(C)c1ccc(NC(=O)Cn2c3ncccc3c(=O)n2-c2ccccc2)cc1` belongs -16.2%; to `CCOc1ccc(NC(=O)Cn2cc(C(=O)c3ccc(C)cc3)c(=O)c3cc4c(cc32)OCCO4)cc1`, 4.79%; to `Cc1cc(C)n(-c2c(F)c(F)c(COC(=O)c3ccccc3)c(F)c2F)n1`, -44% (active).
Regarding `O=C(Nc1c2c(nn1-c1cccc(Cl)c1)CS(=O)(=O)C2)c1cccs1`, the activity change, negative = inhibition is -16.2%.
For `CCc1ccc(-c2nn(-c3ccccc3)cc2CSC(=N)N)cc1`, the activity change, negative = inhibition was 46%.
Regarding `Cc1ccc(-c2nc(Cn3c(=O)cc(-c4ccccc4)c4c(C)nn(C)c43)c(C)o2)cc1`, the activity change, negative = inhibition was 12%.
Regarding `CCCCN(CC)C(=O)c1ccc2c(c1)OCO2`, the activity change, negative = inhibition was -2.46%.
To `COc1cccc(-n2cc(C(=O)NCc3cccc(Cl)c3)c3ccccc3c2=O)c1` belongs -9.19%.
For the compound `Cc1ccc2c(=O)cc(C(=O)Nc3sc4c(c3C(=O)NCc3cccnc3)CCCC4)oc2c1`, the activity change, negative = inhibition is -10.7%.
`Cc1ccc(NC(=O)c2ccn(C(=O)Nc3ccccc3)n2)c(C)c1`: the activity change, negative = inhibition was 4.19%.
To `COc1ccc(Nc2ncc3c(n2)CCN(C(=O)OC(C)(C)C)C3)cc1` belongs -16.1%; to `CCC(=O)N1CCc2cc(Br)cc(S(=O)(=O)Nc3ccc(C)cc3C)c21`, 2.58%; to `S=C(NCc1ccco1)NCc1ccccc1Cl`, -32.9% (active).
As to `Cc1ccccc1CN1CCC(CNC(=O)c2c(C)oc3ncnc(N4CCCCC4)c23)CC1`, the activity change, negative = inhibition is -6.32%.
Regarding `O=C(COc1ccccc1)N1CCN=C1SCc1cccc(F)c1`, the activity change, negative = inhibition is -31.4% (active).
Regarding `COc1ccccc1OCCNCC(O)COc1cccc2[nH]c3ccccc3c12` (configuration not stated), the activity change, negative = inhibition was -58.7% (active) and -69% (active).
To `Cc1cc(-c2ccccc2)n2nc(-c3ccccc3)cc2n1` belongs 5.34%; to `CC1=NNC(=O)C1CCC(=O)N/N=C\c1ccc(Cl)c(Cl)c1` (configuration not stated), 6.69%; to `Cc1oc2ccc(O)c(CN3CCC(C)CC3)c2c1C(=O)Nc1ccccc1`, 7.02%.
In the case of `CN(C)CCCn1c(-c2ccc(Cl)cc2)csc1=Nc1ccccc1`, the activity change, negative = inhibition was -34.7% (active).
For `O=S(=O)(Nc1cccc2cccnc12)c1cccc2cccnc12` the value was -7.95%; for `COc1ccc(CCNC(=O)c2cnc3sc(N4CCCCCC4)nn3c2=O)cc1OC`, -6.51%; for `COc1ccc([C@@H]2[C@@H]3C(=O)N(C(C)(C)C)C(=O)[C@@H]3[C@]3(Cc4ccccc4)C(=O)N(c4cccc(Br)c4)C(=O)N23)cc1`, -34.9% (active).
To `COc1ccc(Cc2nc3ccc(C(=O)NCc4ccccc4Cl)cc3o2)cc1` belongs -19.1%; to `COc1ccc(S(=O)(=O)NCC(c2ccc(N(C)C)cc2)N2CCc3ccccc32)cc1OC` (configuration not stated), -64.5% (active).
Consider `O=C(CSCc1cnn(-c2ccccc2)c1-n1cccc1)NCc1ccccc1Br`, for which the activity change, negative = inhibition is 7.2%.
To `Cc1cccc(Cn2c(=O)n(CCC(=O)NCCc3ccc(Cl)cc3)c(=O)c3sccc32)c1` belongs -1.13%; to `Cc1cc(C)cc(OC(C)C(=O)Nc2nc3c(s2)CCCC3)c1` (configuration not stated), 3%; to `CCCCc1nn2c(=O)cc(COC(=O)c3cccc(NC(=O)COc4ccccc4)c3)nc2s1`, -12.5%.
To `Cc1cc2nc(-c3ccc(NC(=O)c4cc5ccccc5o4)cc3)oc2cc1C` belongs -20.5%; to `CCc1ccc(N(CC)C(=O)CCn2cnc3onc(-c4ccc(F)cc4)c3c2=O)cc1`, -6.1%; to `CN(C)Cc1ccccc1C1(O)c2ccccc2CSc2ccccc21` (configuration not stated), -0.848%.
For `CCOC(=O)C1CCCN(C(=O)c2ccc(C)c(S(=O)(=O)N3CCCCC3)c2)C1` (configuration not stated) the value was -1.15%; for `CC(C)Cc1nnc(NC(=O)CCC(=O)Nc2ccc3cn[nH]c3c2)s1`, -55.6% (active); for `COC(=O)c1cc(NC(=O)c2sc3ccccc3c2Cl)cc(C(=O)OC)c1`, 5.62%.
Consider `CCCn1c(NCc2ccc(N(CC)CC)cc2)nc2ccccc21`, for which the activity change, negative = inhibition is 7.83%.
To `Cc1cccc(C(=O)NCCCN2CCCC2=O)c1` belongs -31.5% (active); to `O=C(COC(=O)C1CC2C=CC1C2)Nc1ccccc1` (configuration not stated), -18.1%; to `O=C(OCc1cc(=O)n2nc(C3CC3)sc2n1)c1ccccc1Cl`, -4.47%.
On to `NS(=O)(=O)c1ccc(CNC(=O)c2cnccn2)cc1`, for which the activity change, negative = inhibition was 9.99%.
Take `Cn1cnc([N+](=O)[O-])c1Sc1ccccc1`: the activity change, negative = inhibition is 1.72%.
For the compound `Cn1cccc1/C=C1\SC(=S)N(NC(=O)c2ccc(Cl)cc2)C1=O`, the activity change, negative = inhibition is -34% (active).
`CC1CCCN(S(=O)(=O)c2ccc3[nH]c(=O)cc(C(=O)NCCc4ccc(Cl)cc4)c3c2)C1` (configuration not stated): the activity change, negative = inhibition was 15.9%.
For `CCOc1cc(-c2noc(CCCC(=O)NC3CCCCC3)n2)ccc1OC` the value was -2.32%.
For `COc1ccc(C(=O)NC(C)CCc2ccccc2)c(OC)c1` (configuration not stated) the value was -36.3% (active); for `CCN(CC)S(=O)(=O)c1ccc(N2CCN(C)CC2)c(NC(=O)Nc2ccccc2F)c1`, 7.64%.
To `CN1CCN(CC(O)COCc2ccc3c(c2)OCO3)CC1` (configuration not stated) belongs -5.88%; to `COc1ccc(-c2nc3c(c(SCC(=O)Nc4ccc(C(=O)O)cc4)n2)Cc2ccccc2O3)cc1`, -4.63%; to `Cc1ccc(NC(=O)CCCNC(=O)c2ccc(Cl)cc2)cc1S(=O)(=O)N1CCCCC1`, 35.4%.
Consider `O=C(CCC1CCCC1)N=C1SC2CS(=O)(=O)CC2N1Cc1ccccc1` (configuration not stated), for which the activity change, negative = inhibition was -43% (active).
For `CCNC(=O)N1CCNC(=O)C1CC(=O)Nc1ccc(C(=O)OCC)cc1` (configuration not stated), the activity change, negative = inhibition was 11.7%.
To `Cc1ccc(OCC(=O)OCc2cc(=O)n3nc(C4CC4)sc3n2)cc1C` belongs 5.56%; to `CCOc1ccc(CN(C)C(=O)c2ccc(=O)[nH]c2)cc1`, 10.3%.
For `Cc1ccc(-n2ncc3c(NCCCn4ccnc4)ncnc32)cc1Cl` the value was -30.7% (active); for `CC(=O)c1ccc(NC(=O)c2nc(-c3ccc(C)cc3)n3c2CCCCC3)cc1`, -2.03%.
Turning to `COc1ccc(CNc2cc(C)cc(C)c2)cc1OC`, the activity change, negative = inhibition was -45.1% (active).
For `CCCN(CCC)C(=O)Cn1c(=O)n(-c2ccc(Cl)cc2)c(=O)c2c3c(sc21)CCCCC3` the value was 10.1%; for `O=C(/C=C/c1ccccc1)Nc1cc(-c2nc3cc(Cl)ccc3o2)ccc1Cl`, -9.92%.
For `O=[N+]([O-])c1ccccc1NCc1ccc(Cl)cc1` the value was -2.99%.
For `COc1cc(OC)cc(-c2nc3nc(C)c(CCC(=O)Nc4ccccc4)c(C)n3n2)c1` the value was 2.44%; for `OCc1cnc(SCc2ccc(F)cc2)n1Cc1ccc(F)cc1`, -1.85%.
